Most compounds without a hit are left out; they make up all but 17% or so of the library.
DT40 TDP1 CPT: DT40-hTDP1 cell growth loss with CPT | chicken DT40 Tdp1-/-;hTDP1 cells + 20 nM CPT, ATP luminescence, 48 h | Potency, µM (titrated, usually from 46.2 µM), for inactives: at the highest dose activity change, negative = growth inhibition, usual class: inhibitors | hit rate 12% among 420,000 | AID 686979; further: on the % scale 0 is the no-effect control and ±100 the full control effect; nearly all actives have a fitted effect of over 55% in size
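Chicken DT40 Tdp1-/- cells stably complemented with human TDP1 were seeded at 400 cells/well in medium containing 20 nM camptothecin, exposed to pin-transferred compounds, and grown at 37 °C for at least 48 hr. Viability was read as ATP luminescence.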
HepG2 tox: counter-screen for TGF-b inhibitors: cytotoxicity in HepG2 cells; AID 588856; HepG2 CAGA-GFP viability, ATP luminescence, 18 h; hit rate 0.76% among 410,000; Potency, µM (series often up to 46.1 µM), without a hit: at the highest dose activity change, negative = cytotoxicity, actives largely listed as cytotoxic
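HepG2 CAGA-GFP cells (1000/well, DMEM with 1% FBS) received compound, then TGF-beta at 500 pg/mL final, and were incubated 18 hours at 37 degrees C. Viability was read by CellTiter-Glo luminescence. Media-only wells were set as complete cell-killing and DMSO as no toxicity.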
DT40 TDP1 no CPT: qHTS for Inhibitors of human tyrosyl-DNA phosphodiesterase 1 (TDP1): qHTS in cells in absence of CPT; hit rate 15% among 420,000; DT40 Tdp1-/- hTDP1 cells, no CPT, ATP luminescence, 48 h; Potency, µM (series often up to 46.2 µM), without a hit: top-dose activity change, negative = growth inhibition, actives largely listed as inhibitors; further: on the % scale 0 is the no-effect control and ±100 the full control effect; nearly all actives have a fitted effect of over 55% in size
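Chicken DT40 Tdp1-/- cells complemented with human TDP1, screened without camptothecin (DMSO vehicle only), 400 cells/well. Compounds pin-transferred, cells incubated at 37 °C for at least 48 hr. Growth read as ATP-dependent luminescence (CellTiter-Glo, 30 min at RT).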
HT1080NT lethal: kills 2HG-producing HT-1080-NT fibrosarcoma cells; HT-1080-NT fibrosarcoma viability, CellTiter-Glo ATP luminescence, 48 h; Potency, µM (series often up to 46.1 µM), for inactives: at the highest dose activity, negative = less viability, most hits filed as cytotoxic; hit rate 1.6% among 360,000; AID 686970;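 further: NT is the 2HG producing partner of a matched IDH1 knockdown line; 0% = DMSO-treated cells and -100% = media-only wells without cells; nearly all actives have a fitted effect of over 55% in size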
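750 cells/well, RPMI + 5% FBS; 2 h settle, compound pin-transfer, 48 h at 37 degrees C. CellTiter-Glo 10 min RT, luminescence. Normalized to DMSO and media-only wells.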
HT1080 IDH1KD tx: HT-1080 IDH1 knockdown cell toxicity (counter line). AID 686971. Potency, µM (top dose mostly 46.1 µM), without a hit: top-dose activity, negative = toxicity, actives largely listed as cytotoxic. hit rate 2% among 360,000. HT-1080 IDH1 knockdown viability, ATP luminescence, 48 h;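 further: 0% = DMSO wells and -100% = cell-free medium wells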
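Luminescent ATP read-out (CellTiter-Glo, 10 min at room temperature) after 48 h compound exposure at 37 °C gave viability of IDH1-knockdown HT-1080 cells. Activity was normalised to DMSO and cell-free wells, then fitted as concentration-response curves.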
TGFb SMAD3 inh: blocks TGF-b signaling. HepG2 CAGA-GFP TGF-b/SMAD3 reporter, GFP fluorescence, 18 h; TGF-beta stimulated, 500 pg/mL final. Potency, µM (titrated, usually from 46.1 µM), for inactives: top-dose activity, negative = inhibition, most hits filed as inhibitors. hit rate 1.2% among 410,000; further: on the % scale 0 is the no-effect control and ±100 the full control effect; nearly all actives have a fitted effect of over 65% in size
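First, reporter cells (HEPG2 CAGA-GFP) rested 2 h at 37 degrees C. Next, compounds were pinned in and TGF-beta added to 500 pg/mL final. After 18 h, GFP was imaged per cell and summed per well.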
Active calls of the source: *; ? = inconclusive; / = not tested or not shown. The call rests on the fitted dose curve; in most records, active means well fitted curve in the direction sought with a large enough effect; inconclusive means small, poorly fitted or top-dose-only effect, or another doubt; inactive means no such curve, though single readings can be large; an effect the other way counts as inactive or inconclusive. Potency means the concentration at half of the fitted maximal effect.

SMILES	DT40 TDP1 CPT	HepG2 tox	DT40 TDP1 no CPT	HT1080NT lethal	HT1080 IDH1KD tx	TGFb SMAD3 inh
O=c1cnn([C@@H]2O[C@H](CO)[C@@H](O)[C@H]2O)c(=O)[nH]1	12µM*	1%	2.3µM*	-18%	?	4%
COc1cc(Br)cc(/C=C/c2ccc3cccc(O)c3n2)c1O	15µM*	-33%	9.2µM*	?	?	?
CCCOc1ccccc1C1C(C(=O)Nc2ccccc2)=C(C)Nc2nnnn21 (stereo not drawn)	-17%	-3%	-22%	/	/	2%
O=C(NCCSCc1c(F)cccc1Cl)c1ccc(CN2CCOCC2)cc1	?	-3%	?	16%	9%	-3%
OC(Cc1cccc(Br)c1)c1ncc(-c2cccc(C(F)(F)F)c2)[nH]1 (stereo not drawn)	?	-109%	16µM*	?	?	?
COc1cccc(C(=O)Nc2ccc(C(=O)c3ccccc3)cc2)c1	-19%	-20%	16µM*	-19%	-18%	-9%
COc1cccc2sc(=NC(=O)CS(=O)(=O)c3ccc(Cl)cc3)n(C)c12	7.3µM*	12%	2.3µM*	-9%	?	-12%
COc1cc(C)ccc1OCCSc1nc2ccc(NC(=O)c3ccc(F)cc3)cc2s1	?	-6%	8.2µM*	/	/	-1%
CCOc1ccc(NS(=O)(=O)c2ccc(NC(=O)[C@@H]3CCCC[C@@H]3C(=O)O)cc2)cc1	-18%	14%	-21%	3%	1%	-2%
CCN1C/C(=C/c2ccc(OC)c(O)c2)C(=O)/C(=C/c2ccc(OC)c(O)c2)C1	13µM*	-2%	12µM*	?	?	?
COc1ccc(C(=O)Nc2ccc(S(=O)(=O)N3CCCCC3C)cc2)c(OC)c1OC (stereo not drawn)	18µM*	-32%	16µM*	?	?	?
COc1ccccc1C(=O)OCc1c(-c2ccccc2)ncc2ccccc12	16µM*	-28%	?	-17%	-29%	?
O=C1NC(=O)C2(CCc3ccccc32)N1 (stereo not drawn)	3%	1%	8%	8%	6%	-6%
O=C(Nc1ccc2oc(-c3cccc4c(Br)cccc34)nc2c1)c1ccc(Br)cc1	-11%	-9%	-5%	/	/	5%
COc1cc(C2C(C#N)=C(SC)NC3=C2C(=O)CCC3)ccc1O (stereo not drawn)	4%	-22%	-5%	17%	22%	11%
CCN(CC)CCN(C(=O)c1ccc2c(c1)CCCC2)c1nc2ccc(C)cc2s1	?	-36%	23µM*	-15%	-21%	-27%
O=C(c1ccccc1Oc1ccc([N+](=O)[O-])cc1)N1CCOCC1	1%	-9%	-5%	-2%	2%	-12%
CCC(=O)Nc1ccc2nc(SCCOc3ccc(C)cc3OC)sc2c1	?	-14%	15µM*	/	/	-1%
OC(c1ccc(F)c(F)c1)c1nc(-c2csc3ccccc23)cs1 (stereo not drawn)	23µM*	-32%	?	?	?	?
CCC1(C)Cc2ccccc2-c2nc(NCCO)[nH]c(=O)c21 (stereo not drawn)	?	-17%	?	-4%	-2%	32%
Cc1ccc2sc(N(CCCN(C)C)C(=O)c3ccco3)nc2c1C	?	-56%	?	/	/	/
CCn1cc(S(=O)(=O)c2cc(C)cc(C)c2)c(=O)c2cc(F)c(N3CCOCC3)cc21	?	5%	-22%	/	/	0%
CCOC(=O)c1ccc(NC(=O)NCCOCCn2c(=O)oc3ccccc32)cc1	?	-11%	?	/	/	?
Cc1ccc(CNC(=O)C2CC(c3cc(C(F)(F)F)cc(C(F)(F)F)c3)=NO2)o1 (stereo not drawn)	3.3µM*	-18%	4.6µM*	?	23µM*	-25%
COc1ccc(N2CCN(C(=O)c3cccn3-c3nnc(N4CCCC4)s3)CC2)cc1	?	-17%	?	/	/	-31%
SMILES	DT40 TDP1 CPT	HepG2 tox	DT40 TDP1 no CPT	HT1080NT lethal	HT1080 IDH1KD tx	TGFb SMAD3 inh
CCOC(=O)c1cc(-c2ccccc2)n(CC(=O)NC(C)(C)C)c1C	?	-16%	?	-1%	3%	18%
Cc1noc(C)c1NC(=O)Nc1ccc2c(c1)C(=O)N([C@H](C)CO)C[C@H](C)[C@@H](CN(C)S(=O)(=O)c1ccccc1)O2	3%	-4%	-17%	13%	-3%	5%
COc1ccc(Cc2nnc(NC(=O)CS(=O)(=O)Cc3ccccc3)s2)cc1	0%	1%	9%	11%	8%	-8%
COc1cccc(C(=O)Nc2cc(NC(=O)c3ccco3)ccc2OC)c1	18µM*	-12%	?	13%	15%	3%
O=C(CCCOc1ccc(Cl)cc1Cl)Nc1ccncc1	?	-7%	?	?	10%	1%
Cc1cc(N2CCN(C)CC2)nc2ccc(NC(=S)NCc3cccs3)cc12	?	-19%	?	18µM*	23µM*	9%
O=C(Nc1ccccn1)Nc1ccccc1Cl	14%	-16%	10%	8%	8%	-4%
COc1ccc(S(=O)(=O)N(C)C[C@@H]2OCc3cnnn3CCCC(=O)N([C@@H](C)CO)C[C@@H]2C)cc1	0%	26%	6%	17%	2%	15%
O=C(CN1C(=O)NC(c2ccccc2)(c2ccccc2)C1=O)NCc1ccccc1	-1%	-1%	13%	-6%	-4%	-13%
CC(C)c1cc(C(=O)OCC(=O)NC(=O)NCc2ccco2)c(O)c(C(C)C)c1	?	-89%	?	23µM*	26µM*	?
CCCSc1nc2sc3c(c2c(=O)n1-c1ccc(C)cc1)CCCC3	?	0%	9.2µM*	/	/	-3%
C[C@H](CO)N1C[C@H](C)[C@H](CN(C)S(=O)(=O)c2cccc(F)c2)OCc2ccccc2-c2c(n(C)c3ccccc23)C1=O	10µM*	-33%	16µM*	?	?	?
CCOc1ccc(Cn2nnc(C(=O)NCCc3ccc(Cl)cc3)c2N)cc1	-18%	4%	-12%	11%	-2%	-1%
C=CCN1C(=O)C2(NNc3ccccc3O2)c2ccccc21 (stereo not drawn)	6.5µM*	-52%	8.2µM*	?	?	33%
Cc1c(CCO)sc[n+]1CC(=O)c1ccccc1	0.56µM*	-16%	?	/	/	-5%
O=C(CSc1ccc(S(=O)(=O)N2CCOCC2)cn1)Nc1ccc(F)c(F)c1	16µM*	-18%	16µM*	-21%	?	?
CC1CC(=O)N(CC(=O)Nc2ccc(OC(F)(F)F)cc2)c2ccccc2S1 (stereo not drawn)	/	-32%	/	/	/	-17%
Cc1ccc2oc(=O)c(/C=C(\O)c3sc(C)nc3C)nc2c1	?	-3%	23µM*	2%	0%	1%
CCOc1cc(/C=N/NC(=O)Cn2nc([N+](=O)[O-])cc2C)cc(Br)c1OCc1ccccc1F	21µM*	1%	?	?	10µM*	22%
